A short description of test [1]: P. berghei load reduction in hepatocytes – cell-based, HepG2, luciferase luminescence, HepG2 viability, primary screen (AID 624349; in the data active = parasite load remaining mostly below about 12%, no sharp cut-off; inactive = mostly above about 10%;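 note: 100% = mean of DMSO negative control wells on the same plate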). As to conditions: P. berghei liver stage in HepG2, luciferase luminescence, concentration not given here; parasite load remaining: stronger effect = lower value; viability: measured here: HepG2 viability without parasites.
The nature of test [2]: signal quenchers or enhancers, Cy5 substrate/SSB – biochemical, NIH Clinical Collection, E. coli SSB, artefact control for HCV NS3 helicase inhibitor project (AID 743268; call rule not given here). As to conditions: Cy5-oligo bound E. coli SSB, fluorescence interference.
For test [3], the system named is Hepatitis C virus NS3 helicase. The test is described as follows: blockers of NS3h binding to DNA – biochemical, fluorescence polarization, NIH Clinical Collection, primary screen (AID 743270; call rule not given here). Conditions: NS3 helicase binding to Cy5-dT15 DNA, stronger effect = higher value, concentration not given here. (Fluorescence polarisation rises when a labelled molecule tumbles more slowly, as on binding a larger partner.)

Test [4] deals with Single-stranded DNA-binding protein (Escherichia coli (strain K12)) (UniProt P0AGE0). The test is described as follows: SSB-ssDNA binding inhibitors – biochemical, fluorescence polarization, NIH Clinical Collection, counter-screen for HCV NS3 helicase inhibitor project (AID 743271; in the data active = inhibition above about 28%). As to conditions: E. coli SSB-DNA binding, stronger effect = higher value, concentration not given here.
Test [5] is described as follows: compounds distorting NS3 helicase fluorescence signal – biochemical, NIH Clinical Collection, artefact control for HCV NS3 helicase inhibitor project (AID 743272; call rule not given here;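 note: HCV NS3 helicase with a Cy5 labelled single stranded DNA probe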). Conditions: fluorescence interference counterscreen, HCV NS3 helicase assay; stronger effect = lower value. Background: Counterscreens check selectivity or assay interference.
Test [6] deals with Neuropilin-2 / VEGF-C interaction (human). The test is described as follows: small molecules blocking Neuropilin-2/VEGF-C interaction – biochemical, microplate binding format, z-score (AID 743281; call rule not given here). Conditions: microplate NRP2/VEGF-C binding assay; stronger effect = lower value.
Test [7] is described as follows: modulation of C. elegans fzo-1 (AID 1259413; call rule not given here;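 note: fzo-1 mutant C. elegans worms in liquid wells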). Conditions: C. elegans fzo-1 modulator screen, mean read-out; stronger effect = higher value.
The next test relates to F380Y. Kind of test: BK channel mutant inhibitors and activators – cell-based, U2OS BacMam, thallium flux, beta subunits, selectivity assay, profiling panel (AID 1259406).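 Note: initial slope of Thallos dye fluorescence rise after thallium is added; log ratio against the mean of 0.3% DMSO vehicle wells on the same plate.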 Conditions: U2OS BacMam BK variants, at 30 µM.
In the next test the test system is F380Y/beta1. The description is as above. Conditions: U2OS BacMam BK variants, at 30 µM.
In the next test the test system is F380Y/beta2Delta. The description is as above. Conditions: U2OS BacMam BK variants, at 30 µM.
The test system of the next test is F380Y/beta4. The test is described as above. Conditions: U2OS BacMam BK variants, at 30 µM.
Test [8] addresses Calcium-activated potassium channel subunit alpha-1 (Homo sapiens) + Leucine-rich repeat-containing protein 26 (Homo sapiens) (UniProt Q12791+Q2I0M4). The test is described as above. Conditions: U2OS BacMam BK variants, F380Y/Slo1WT/gamma1, at 30 µM.
The next test has as its system R275C. The test is described as above. Conditions: U2OS BacMam BK variants, at 30 µM.
Another test has as its system R275C/beta1. The description is as above. As to conditions: U2OS BacMam BK variants, at 30 µM.
The test system of another test is R275C/beta2Delta. Described as above. As to conditions: U2OS BacMam BK variants, at 30 µM.
For another test, the system named is R275C/beta4. The test is described as above. As to conditions: U2OS BacMam BK variants, at 30 µM.
Another test deals with R275C/Slo1WT/beta2. Described as above. Conditions: U2OS BacMam BK variants, at 30 µM.
The nature of test [9]: viability loss with induced miR-34 in A549 – imaging, A549 dox-inducible miR-34, nuclei and caspase counts, primary screen (AID 1347080;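 active = compounds whose cell count with miR-34 switched on is under 0.7 times the count with it off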). As to conditions: A549 miR-34 inducible, Hoechst nuclei count, 48 h.
A short description of test [10]: galactose survival enhancers in mitochondrial complex I cybrids – cell-based, galactose medium, ATP luminescence, primary screen (AID 1645843;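 active = z-score of at least 1.8 in each of two replicates, scored against plate mean and spread of sample wells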;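 note: positive z means more ATP and so rescue of galactose-driven cybrid death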). Conditions: complex I mutant cybrid cells, 72 h, stronger effect = higher value.
[11] abbreviates: stronger effect = lower value, cell number ratio, induced over uninduced.
The mark [12] stands for this setting: measured here: relative caspase fold change +Dox/-Dox.
Setting [13] is: measured here: total cells with miR-34 induction, stronger effect = lower value.
[14] abbreviates: measured here: total cells without miR-34 induction.

Calls of active or inactive are those of the source.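 Rule for the calls, unless noted: active = thallium flux through the channel raised or lowered by more than 3 SD from vehicle-only wells, actives on both sides; inactive = the rest.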

Chain of Calcium-activated potassium channel subunit alpha-1 (Homo sapiens) + Leucine-rich repeat-containing protein 26 (Homo sapiens) (Q2I0M4 whole entry, looked up, one chain of several): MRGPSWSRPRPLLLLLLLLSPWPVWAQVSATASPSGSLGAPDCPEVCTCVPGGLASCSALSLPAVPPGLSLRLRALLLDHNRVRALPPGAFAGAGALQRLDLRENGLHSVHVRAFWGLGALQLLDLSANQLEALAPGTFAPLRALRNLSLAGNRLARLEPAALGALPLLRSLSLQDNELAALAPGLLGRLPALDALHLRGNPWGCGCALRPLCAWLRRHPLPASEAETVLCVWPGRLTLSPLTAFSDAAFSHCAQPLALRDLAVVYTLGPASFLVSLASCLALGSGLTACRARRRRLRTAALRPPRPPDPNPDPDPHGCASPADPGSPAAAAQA

The term viability denotes the share of living cells, or the viability signal relative to a control. What is called inhibition is the relative decrease from the control value, in per cent. In the case of `Nc1nc(Cl)nc2c1ncn2[C@@H]1O[C@H](CO)[C@@H](O)[C@H]1O`, the parasite load remaining in [1] is 214% (inactive). Further, the viability in [1] turned out to be 40.5%. Further, the fluorescence ratio in test [2] and in test [5] was 1 (inactive) each time. Moreover, the values for the inhibition in test [3] and in [4] were 5.15% (inactive) and 7.6% (inactive), respectively. The z-score in test [6] is 0.198 (inactive). For the same molecule, the mean signal in [7] was 269 (inactive). Further, the log fold change Tl+ flux in the test with F380Y is -0.00984 (inactive); in the test with F380Y/beta1 it was -0.0372 (inactive); with F380Y/beta2Delta, -0.0171 (inactive); with F380Y/beta4 it was -0.000976 (inactive); in test [8], -0.026 (inactive); in the test with R275C it was 0.0386 (inactive). The log fold change Tl+ flux in the test with R275C/beta1 is -0.0185 (inactive); with R275C/beta2Delta, -0.0141 (inactive); with R275C/beta4, 0.0509 (inactive); in the test with R275C/Slo1WT/beta2 it was -0.00662 (inactive).

With `CN(CCO)CC(O)Cn1cnc2c1c(=O)n(C)c(=O)n2C` (centres undefined) (tested in a mixture with another compound), in test [1], the parasite load remaining was 65% (inactive). This molecule also registered a viability in test [1] of 66.2%. Moreover, the fluorescence ratio in test [2] was 0.97 (inactive); in [5] it was 0.94 (inactive). In addition, the inhibition in test [3] is -0.22% (inactive); in test [4], 0.39% (inactive). Also, the values for the z-score in test [6] and in test [10] were -0.276 (inactive) and 0.47 (inactive), respectively. Besides, in [7], the mean signal is 208 (inactive). The fold change in [9] (setting [11]) is 1.72 (inactive); in [9] (setting [12]) it was 0.852. Also, the figures for the cell count in [9] (setting [13]) and in test [9] (setting [14]) were 8830 and 5120, respectively. Moreover, the log fold change Tl+ flux was 0.0136 (inactive) in the test on F380Y; 0.0124 (inactive) in the test with F380Y/beta1; -0.0171 (inactive) in the test with F380Y/beta2Delta; 0.017 (inactive) with F380Y/beta4; 0.0349 (inactive) in test [8]; -0.0477 (inactive) in the test with R275C. For the same molecule, the log fold change Tl+ flux with R275C/beta1 is 0.0362 (inactive); in the test with R275C/beta2Delta, -0.03 (inactive); in the test with R275C/beta4, -0.00112 (inactive); in the test with R275C/Slo1WT/beta2 it was 0.00717 (inactive).

For `CNC(=O)Oc1ccc2c(c1)[C@]1(C)CCN(C)C1N2C` (some centres undefined), in [1], the parasite load remaining was 98.8% (inactive). The same molecule returned a viability in [1] of 84.5%. Also, the values for the fluorescence ratio in [2] and in test [5] were 1.1 (inactive) and 1.08 (inactive), respectively. Besides, the inhibition in [3] was 5.94% (inactive); in [4], -0.1% (inactive). Besides, the z-score in test [6] was -0.245 (inactive); in test [10], -1.49 (inactive). In addition, the mean signal in [7] was 259 (inactive). The values for the fold change in [9] (setting [11]) and in [9] (setting [12]) were 0.976 (inactive) and 1.81, respectively. Moreover, the figures for the cell count in test [9] (setting [13]) and in [9] (setting [14]) were 10400 and 10600, respectively. The log fold change Tl+ flux is -0.0388 (inactive) in the test with F380Y; -0.0363 (inactive) with F380Y/beta1; -0.00825 (inactive) with F380Y/beta2Delta; 0.000651 (inactive) in the test with F380Y/beta4; 0.0144 (inactive) in [8]; -0.0205 (inactive) in the test with R275C. Further, the log fold change Tl+ flux is 0.00244 (inactive) in the test on R275C/beta1, -0.0145 (inactive) with R275C/beta2Delta, 0.023 (inactive) in the test on R275C/beta4 and -0.0113 (inactive) in the test on R275C/Slo1WT/beta2.

Values taken from PubChem BioAssay.
